Measured values taken from PubChem BioAssay.

Legend:
[1] = tested on: Human papillomavirus type 1a protein E7 (residues 44-93); experiment: HPV1a E7 fragment binders on microarrays, primary screen, biochemical, small-molecule microarray, residues 44-93, 635 nm fluorescence (AID 1108); details: small-molecule microarray binding, fluorescence 635 nm; higher = more signal;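 note: E7 fragment applied at 1 µg/mL in TBST for 1 h at 4 C; score combines spot fluorescence with its signal to noise ratio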
[2] = modulators of HCV replicon luciferase signal, primary screen, HCV replication inhibitor project, Huh7 cells, luciferase reporter (AID 1109); details: 48 h, higher = more signal;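 note: huh7 hepatoma cells harbouring a luciferase neomycin HCV replicon reporter; luciferase luminescence as measure of HCV replicon replication; test concentration not given here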
[3] = target: Left-right determination factor 2 (Homo sapiens) (UniProt O00292); experiment: LEFTY2 binders on small-molecule microarrays, primary screen, biochemical, small-molecule microarray, 635 nm fluorescence scan (AID 1110); details: LEFTY2 binding, higher = more signal
Chain of Left-right determination factor 2 (Homo sapiens) (O00292 whole entry, looked up): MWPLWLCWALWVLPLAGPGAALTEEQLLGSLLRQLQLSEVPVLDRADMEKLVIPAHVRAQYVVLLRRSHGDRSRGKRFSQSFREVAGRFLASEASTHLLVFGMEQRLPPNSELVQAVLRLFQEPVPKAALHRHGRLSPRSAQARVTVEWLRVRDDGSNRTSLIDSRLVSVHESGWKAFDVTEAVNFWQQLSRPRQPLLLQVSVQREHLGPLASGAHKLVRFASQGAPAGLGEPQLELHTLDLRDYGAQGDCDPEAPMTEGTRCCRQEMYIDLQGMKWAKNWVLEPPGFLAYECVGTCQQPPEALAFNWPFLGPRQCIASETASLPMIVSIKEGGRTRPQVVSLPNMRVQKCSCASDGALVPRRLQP

[4] = target: Calmodulin-1 (Homo sapiens) (UniProt P0DP23); experiment: CALM1 binders on microarrays, EGTA buffer, profiling panel, biochemical, small-molecule microarray, Cy5-labelled CALM1 (AID 1111); details: Cy5-CALM1 binding fluorescence, higher = more signal;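 note: labelled calmodulin applied in Tris saline Tween buffer holding calcium plus EGTA and DTT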
[5] = target: Calmodulin-1 (Homo sapiens) (UniProt P0DP23); experiment: calcium-bound CALM1 binders on microarrays, profiling panel, artefact control for SMM control-protein annotation, biochemical, small-molecule microarray, Cy5-labelled CALM1, plus calcium (AID 1112); details: Cy5-CALM1 binding fluorescence, higher = more signal;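 note: score merges spot fluorescence with signal to noise from triplicate slides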
[6] = small-molecule microarray binders of probe aWnt5a, primary screen, biochemical, biotinylated probe, 635/667 nm fluorescence (AID 1113); details: higher = more signal;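 note: score merges 667 nm fluorescence intensity with signal-to-noise per printed feature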
[7] = small-molecule microarray binders of probe aShh, primary screen, biochemical, biotinylated probe, 635/667 nm fluorescence (AID 1114); details: higher = more signal;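 note: probe is biotin-labelled aShh protein from a stem cell growth factor screen; measures binding of labelled protein to compounds printed on the slide; score merges feature fluorescence at 667 nm with signal-to-noise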
[8] = small-molecule microarray binders of probe aNog, primary screen, biochemical, biotinylated probe, 635/667 nm fluorescence (AID 1115); details: higher = more signal;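 note: probe is biotinylated aNog protein used at 0.15 µg/mL for 1 h at 4 C; z-score combines 667 nm fluorescence of each spot with its signal to noise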
[9] = target: Torsin-1A-interacting protein 1 (Homo sapiens) (UniProt Q5JTV8); experiment: LAP1 binders from COS7 cell lysate, primary screen, small-molecule microarray, 635/667 nm fluorescence (AID 1116); details: COS7-hLAP1 lysate binding, 635 nm fluorescence, higher = more signal
Chain of Torsin-1A-interacting protein 1 (Homo sapiens) (Q5JTV8 whole entry, looked up): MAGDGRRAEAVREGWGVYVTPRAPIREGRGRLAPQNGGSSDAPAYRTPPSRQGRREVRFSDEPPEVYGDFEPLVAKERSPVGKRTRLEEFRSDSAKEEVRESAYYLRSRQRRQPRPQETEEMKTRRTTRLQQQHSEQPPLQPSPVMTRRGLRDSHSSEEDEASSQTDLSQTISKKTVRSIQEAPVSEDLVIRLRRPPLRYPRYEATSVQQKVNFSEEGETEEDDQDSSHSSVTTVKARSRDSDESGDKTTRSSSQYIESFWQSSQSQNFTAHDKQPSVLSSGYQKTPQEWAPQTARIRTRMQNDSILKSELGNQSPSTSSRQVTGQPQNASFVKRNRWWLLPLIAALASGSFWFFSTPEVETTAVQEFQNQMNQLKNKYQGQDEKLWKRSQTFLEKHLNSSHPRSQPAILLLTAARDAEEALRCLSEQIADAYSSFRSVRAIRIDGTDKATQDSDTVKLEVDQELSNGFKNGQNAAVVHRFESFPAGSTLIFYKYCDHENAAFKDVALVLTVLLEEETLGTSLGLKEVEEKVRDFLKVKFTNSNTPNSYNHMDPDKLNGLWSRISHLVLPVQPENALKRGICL

[10] = target: Alpha-bungarotoxin (Bungarus multicinctus) (UniProt P60615); experiment: alpha-bungarotoxin binders on microarray, profiling panel, artefact control for SMM control protein annotation, biochemical, small-molecule microarray, Alexa647 label, 635/667 nm fluorescence (AID 1117); details: alpha-BTX-A647 binding fluorescence, higher = more signal
Chain of Alpha-bungarotoxin (Bungarus multicinctus) (P60615 whole entry, looked up): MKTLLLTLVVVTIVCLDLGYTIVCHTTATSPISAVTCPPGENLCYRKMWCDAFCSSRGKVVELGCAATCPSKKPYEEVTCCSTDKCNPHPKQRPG

Row | SMILES | composite z-score [1] | z-score [2] | composite z-score [3] | composite z-score [4] | composite z-score [5] | composite z-score [6] | composite z-score [7] | composite z-score [8] | composite z-score [9] | composite z-score [10]
1 | COCCOC(=O)N1C(=O)[C@@]2(c3cc(C#CC4=CCCCC4)ccc31)[C@H](C(=O)NC[C@H](O)c1ccccc1)[C@H]1C(=O)O[C@H](c3ccccc3)[C@H](c3ccccc3)N1[C@@H]2c1ccc(O)cc1 | 1.38 | -1.84 | 0.693 | 1.1 | 0.274 | -0.163 | -0.0055 | 0.996 | 0.949 | 1.13
2 | C=CC(COC(C)=O)NS(=O)(=O)c1ccc(Br)cc1 (stereo not given) | 0.62 | -0.437 | 0.65 | -0.467 | -0.883 | 0.093 | 0.0948 | -0.149 | 0.366 | 0.601
3 | C=CCOC(=O)[C@@H]1[C@H]2C(=O)O[C@H](c3ccccc3)[C@H](c3ccccc3)N2[C@H](c2ccc(OCCOC(=O)[C@@H]3C[C@@H]4C(=O)N[C@@H](Cc5ccccc5)C(=O)N4[C@@H]3c3cccc(OCCO)c3)cc2)[C@@]12C(=O)Nc1ccc(I)cc12 | 1.36 | -1.34 | 0.692 | -0.0116 | -0.137 | -0.0516 | -0.0211 | 1.07 | 1.31 | 1.25
4 | Cc1ccc([C@H]2[C@H](C(=O)O)[C@H](Sc3ccccc3)[C@@H](C(C)C)N2S(=O)(=O)c2ccc(C)cc2)cc1 | 1.41 | -0.981 | 0.314 | 1.36 | 0.904 | 0.0718 | -0.0709 | -0.528 | 0.759 | 0.715
5 | CC(=O)NCCCC[C@@H]1NC(=O)[C@@H]2C[C@H](C(=O)NCCCCN(C)C)[C@H](c3ccc(O)cc3)N2C1=O | -0.989 | -0.581 | -0.594 | -0.487 | 0.367 | -0.124 | -0.214 | -0.23 | 0.646 | -0.602
6 | CCCC[C@@H]1C[C@H]1[C@@H](NC(=O)c1ccc(-c2ccccc2)cc1)c1ccc(-c2ccccc2)cc1 | 0.511 | -0.787 | 0.848 | 0.212 | -0.836 | -0.0459 | 1.37 | -0.435 | 0.285 | 0.364
7 | CC(C)NC(=O)[C@@]1(Cc2ccccc2I)c2ccccc2C(=O)N(Cc2ccccc2)[C@H]1c1ccc(CO)cc1 | 0.997 | -1.09 | 0.337 | 0.447 | -0.726 | 0.0438 | -0.0503 | -0.422 | 0.568 | 1.4
8 | CC(=O)NCCCC[C@@H]1NC(=O)[C@@H]2C[C@H](C(=O)NCCCCCCNC(=O)CS)[C@H](c3ccc(O)cc3)N2C1=O | 1.07 | 0.391 | -0.746 | 0.725 | 0.31 | -0.211 | -0.0643 | -0.158 | 1.15 | 1.36
9 | CCCC[C@H]1OB(O)C[C@H]2C1=C(C)C[C@H]1C(=O)N(Cc3ccccc3)C(=O)[C@H]12 | 0.152 | 0.885 | 0.369 | 0.229 | -0.326 | 0.0017 | -0.0396 | -0.351 | -0.254 | -0.277
10 | CCC(CC)C(O)C1C=CC2C(=O)N(c3ccccc3)C(=O)C2N1Nc1ccc(C#N)cc1 (stereo not given) | 1.46 | 0.106 | 0.0717 | 1.67 | 0.55 | 0.275 | 0.57 | 1.78 | 0.602 | 1.08
11 | Cc1ccc(S[C@]2(C(=O)NCc3ccccc3)CC(=O)N(Cc3ccccc3Cl)[C@@H]2c2ccc(CO)cc2I)cc1 | -0.173 | -1.74 | -2.11 | -0.162 | 0.137 | -0.124 | -0.426 | -0.581 | 0.0931 | 1.7
12 | COC(=O)C1=CC(CCCO)=CC(C2CC2)N(Cc2sc3ccccc3c2Cl)C=C1C(=O)OC (stereo not given) | 1.44 | -2.53 | 0.101 | 1.49 | 0.952 | 0.168 | 0.441 | 0.838 | 1.74 | 1.84
13 | O=C(CCN1CCOCC1)c1cccc(O)c1 | 0.591 | -3.35 | 1.47 | -0.396 | -1.21 | -0.0372 | -0.123 | -0.158 | 0.0422 | 1.4
14 | O=C1c2ccccc2[C@@]2(Cc3ccccc3N(Cc3ccccc3)C2=O)[C@H](c2ccc(CO)cc2)N1C1CCCCC1 | 0.438 | -0.717 | 0.186 | 0.0329 | -0.105 | -0.202 | 0.0062 | -0.444 | -0.345 | 0.0868
15 | CC=CC(O)C1C=CC2C(=O)N(c3ccccc3)C(=O)C2N1Nc1ccc(C(C)C)cc1 (stereo not given) | 1.42 | 0.837 | 0.363 | 1.42 | 0.138 | 0.0194 | 0.0469 | 1.65 | 0.37 | 1.78
16 | COc1ccc(CCN2C(=O)[C@@]3(Cc4ccccc42)c2ccccc2C(=O)N(Cc2ccccc2Cl)[C@H]3c2ccc(CO)cc2)cc1 | -0.782 | 0.0889 | -0.622 | 0.102 | 0.45 | -0.176 | -0.138 | -0.272 | 0.0577 | 0.0121
17 | COC(=O)c1c(CC[C@@H](CO)NC(=O)N[C@@H](Cc2ccccc2)Cn2cc(C3(O)CCCCC3)nn2)oc(C(C)=O)c1C(=O)OC | 1.28 | -1.47 | 0.693 | 0.267 | -0.36 | -0.096 | -0.142 | -0.449 | 0.639 | 0.519

Row | SMILES | composite z-score [1] | z-score [2] | composite z-score [3] | composite z-score [4] | composite z-score [5] | composite z-score [6] | composite z-score [7] | composite z-score [8] | composite z-score [9] | composite z-score [10]
18 | C=C[C@H](C)[C@@H](O)c1ccc(O)c2ccccc12 | -0.899 | -2 | -0.187 | -1.15 | -0.975 | -0.175 | -0.221 | -0.689 | -0.438 | 0.465
19 | Cc1ccc(S[C@]2(C(=O)NCC(C)C)CC(=O)N(Cc3ccccc3)[C@@H]2c2ccc(CO)cc2I)cc1 | 1.29 | -2.6 | 0.118 | 0.425 | 0.473 | -0.063 | -0.196 | -0.67 | 0.0825 | 0.545
20 | O=C1OCC=C[C@H]2OC34C=CCN(c5ccc(Cl)cc5)C(=O)[C@H]3N(CCCCCCO)C(=O)[C@@H]4[C@@H]12 (stereo not given in full) | -0.851 | -0.493 | -1.21 | -0.123 | 0.174 | -0.128 | 0.0062 | 0.46 | -0.143 | -1.34
21 | [N-]=[N+]=Nc1ccccc1[C@H]1OC(c2ccc(OCCCO)cc2)=N[C@@]1(CCS(=O)(=O)c1ccccc1)C(=O)O | 0.447 | 0.86 | -0.512 | 1.16 | 0.373 | -0.131 | 0.0278 | 1.01 | 2 | 0.582
22 | C=CCNC(=O)[C@H]1[C@@H]2C(=O)O[C@@H](c3ccccc3)[C@@H](c3ccccc3)N2[C@@H](c2ccc(O)cc2)[C@]12C(=O)N(C(=O)OCCOC)c1ccc(C#CCCO)cc12 | 0.889 | -0.605 | -0.166 | 0.0387 | 0.171 | -0.185 | 0.0639 | -0.332 | 1.35 | 1.25
23 | O=C(NCc1ccccc1)[C@]1(CCS(=O)(=O)c2ccccc2)N=C(c2ccc(OCCCO)cc2)O[C@@H]1c1ccccc1 | 1.15 | -2.05 | 0.554 | 1.53 | 0.206 | 0.0579 | 0.182 | 0.0539 | 0.51 | 0.452
24 | COC(=O)[C@@]1(Cc2ccccc2)[C@H]2c3cc(C(=O)N4CCCC4)n(Cc4ccc(C)o4)c3C[C@H]2CN1C(=O)c1ccccc1 | 0.114 | -1.82 | -0.334 | 1.58 | -0.149 | -0.213 | -0.214 | -0.153 | 0.618 | 0.326
25 | COC(=O)c1ccc(OC)c(/C=C\CC(OC(C)=O)c2ccccc2)c1 (stereo not given) | -0.5 | -1.14 | 0.374 | 0.461 | 0.193 | -0.237 | 0.0668 | -0.397 | -0.129 | 0.808
26 | COCCCNC(=O)[C@@]1(c2ccc([N+](=O)[O-])cc2)CC(=O)N(CC23CC4CC(CC(C4)C2)C3)[C@@H]1c1ccc(CO)cc1 | 1.37 | -2.47 | 1.13 | -0.121 | -0.548 | -0.109 | -0.0119 | -0.761 | 0.422 | 0.572
27 | O=C1N(CCS(=O)(=O)c2ccccc2)c2ccccc2C[C@@]12COC(c1ccc(OCCCO)cc1)=N2 | 1.09 | -1.49 | 0.428 | 0.417 | 0.445 | 0.152 | 0.0124 | 0.69 | 0.99 | -0.103
28 | COC(=O)[C@@]1(Cc2ccccc2)[C@H]2c3cc(C(=O)N(C)C)n(Cc4c(-c5ccccc5)noc4C)c3C[C@H]2CN1C(=O)c1ccccc1 | 1.15 | -0.535 | -0.51 | 1.16 | 0.954 | 0.204 | 0.545 | 1.85 | 1.68 | 1.56
29 | COC(=O)[C@@]1(Cc2ccc(OC)cc2)[C@H]2c3cc(C(=O)N4CCCC4)n(Cc4cc(F)cc5c4OCOC5)c3C[C@H]2CN1C(=O)c1ccccc1 | 0.756 | -3.58 | -0.474 | 1.37 | 0.365 | 0.223 | 0.108 | 0.0549 | 0.831 | 0.408
30 | [N-]=[N+]=NCc1ccccc1[C@@H]1OC(c2ccc(OCCCO)cc2)=N[C@]1(Cc1ccccc1)C(=O)N1CCCCC1 | 1.39 | -2.79 | 0.232 | 1.4 | 0.955 | 0.0136 | 0.369 | 0.733 | 1.27 | 1.14
31 | C=C(C(=O)CC[C@H](OC(C)=O)c1ccc(OCCO)cc1)C(C)C | -0.268 | -4.11 | 1.03 | -0.189 | -1.39 | -0.1 | -0.0157 | -0.0965 | 0.949 | 1.05
32 | CC(C)OC(=O)CC(=O)CC(O)c1ccc(C#N)cc1 (stereo not given) | 0.443 | -0.259 | -0.461 | -1.49 | -1.46 | -0.0405 | -0.156 | -0.397 | 1.67 | 1.75
33 | CCCCCCCCCCC(O)C1C=CC2C(=O)N(Cc3ccccc3)C(=O)C2N1n1cnnc1 (stereo not given) | 1.37 | -1.2 | -0.62 | 1.55 | 0.727 | 0.147 | 0.251 | 0.62 | 0.36 | 1.02
